In publication PMC4336329 (PLoS ONE, 2015):
Hit rate of the full screen: of about 310,000 compounds, about 2,200 (0.71%) showed an effect of 50% or more. The effect is printed as a negative number. For the sample, strong results were picked, then their nearest neighbours and some compounds at random.

These compounds were tested against human ether-à-go-go-related gene (hERG) potassium channel (human, UniProt Q12809) (assay: primary screen, population patch clamp on CHO cells stably expressing hERG; higher = less effect of the substance).
Sequence of human ether-à-go-go-related gene (hERG) potassium channel (Q12809 whole entry, looked up): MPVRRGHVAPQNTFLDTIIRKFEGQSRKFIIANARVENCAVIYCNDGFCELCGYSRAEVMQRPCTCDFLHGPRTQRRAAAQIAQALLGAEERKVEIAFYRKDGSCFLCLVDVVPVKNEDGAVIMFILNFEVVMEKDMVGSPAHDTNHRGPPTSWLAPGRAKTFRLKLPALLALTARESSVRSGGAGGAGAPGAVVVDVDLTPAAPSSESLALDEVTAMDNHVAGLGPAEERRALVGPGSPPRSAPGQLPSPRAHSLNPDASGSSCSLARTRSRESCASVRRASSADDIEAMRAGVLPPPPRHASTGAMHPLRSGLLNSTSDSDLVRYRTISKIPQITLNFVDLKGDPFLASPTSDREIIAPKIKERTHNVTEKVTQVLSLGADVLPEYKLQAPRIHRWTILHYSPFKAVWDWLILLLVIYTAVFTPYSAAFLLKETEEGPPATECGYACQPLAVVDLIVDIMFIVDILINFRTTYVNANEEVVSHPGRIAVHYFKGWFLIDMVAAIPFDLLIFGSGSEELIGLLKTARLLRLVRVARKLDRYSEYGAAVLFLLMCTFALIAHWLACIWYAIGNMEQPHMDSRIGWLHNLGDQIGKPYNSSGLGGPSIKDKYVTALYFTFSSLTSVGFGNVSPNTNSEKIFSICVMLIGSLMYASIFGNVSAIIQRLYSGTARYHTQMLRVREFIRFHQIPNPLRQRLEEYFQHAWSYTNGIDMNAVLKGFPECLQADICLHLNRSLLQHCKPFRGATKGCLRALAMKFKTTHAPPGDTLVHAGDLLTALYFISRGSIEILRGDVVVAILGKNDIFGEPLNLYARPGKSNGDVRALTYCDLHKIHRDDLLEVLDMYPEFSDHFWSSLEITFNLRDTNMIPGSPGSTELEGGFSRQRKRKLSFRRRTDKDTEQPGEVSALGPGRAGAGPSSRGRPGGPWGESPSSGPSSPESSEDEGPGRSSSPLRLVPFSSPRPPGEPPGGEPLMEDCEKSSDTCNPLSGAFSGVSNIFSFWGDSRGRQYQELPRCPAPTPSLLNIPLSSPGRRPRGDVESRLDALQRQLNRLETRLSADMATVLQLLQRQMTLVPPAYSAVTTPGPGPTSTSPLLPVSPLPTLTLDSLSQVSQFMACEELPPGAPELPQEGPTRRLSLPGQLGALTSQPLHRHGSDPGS

Row | SMILES | hERG current change (%, negative = inhibition) at 1uM
1 | COC(=O)c1cc2c(=O)n3ccccc3nc2n(Cc2cccnc2)c1=N | -51.5%
2 | Cc1ccc(S(=O)(=O)N(CC(=O)O)Cc2ccccc2F)cc1 | 6.83%
3 | COC(=O)Cc1c(O)ccn(Cc2ccccc2OC)c1=O | 10.5%
4 | CCCCN(CC)Cc1c(C)[nH]c2c(ccc3ccccc32)c1=O | -49.6%
5 | CCOc1ccccc1N1CCN(C(=O)CCCN2C(=O)c3cccc4cccc(c34)C2=O)CC1 | 2.15%
6 | Cc1ccc(S(=O)(=O)CC(=O)c2ccc(C(C)(C)C)cc2)cc1 | 2.43%
7 | CCOc1ccc(S(=O)(=O)NCCCN2CCOCC2)cc1 | 9.88%
8 | Cc1ccc(C(=O)C(C)OC(=O)c2ccccc2[N+](=O)[O-])cc1 (centres unmarked) | 8%
9 | C=CCOC(=O)Nc1ccc(Cl)cc1NC(=O)OCC=C | 0.411%
10 | CCCCCc1n[nH]c2c1CCCC2 | 9.3%
11 | CCCc1cc(=O)oc2cc(C)cc(OCC(=O)Nc3ccc(CN4CCOCC4)cc3)c12 | 10.4%
12 | CN1CCc2c1nc1ccccc1c2N.O=C(O)c1cc([N+](=O)[O-])ccc1Cl | 7.96%
13 | O=C(CSc1ccc(Cl)cc1)Nc1nnc(-c2ccco2)o1 | -1.41%
14 | CCc1ccc(CN2CCC(n3nccc3NC(=O)C3CCCC3)CC2)cc1 | -68.2%
15 | CCCCCCCn1c2c(c(=N)c3ccccc31)CCC2.I | -89.6%
16 | CC(=O)Nc1ccc(NC(=O)C(C)OC(=O)CCC(=O)c2ccc(F)cc2)cc1 (centres unmarked) | 8.41%
17 | CCCCNC(=O)c1cc2c(=O)n3cccc(C)c3nc2n(Cc2ccncc2)c1=N | -75.4%
18 | CCN(CC)S(=O)(=O)c1cc(C(=O)N(C)CC(=O)Nc2ccc(Cl)cc2)ccc1Cl | -1.15%
19 | CCOC(=O)CSc1nnc(CSc2nc3ccccc3s2)n1C | 6.96%
20 | Cc1cc(-c2ccco2)n(CC(=O)NCCCc2ccccc2)n1 | 14.3%
21 | COCC(=O)N1CCC(Oc2ccc(C(=O)NCc3cnc(C)cn3)cc2)CC1 | 13%

Row | SMILES | hERG current change (%, negative = inhibition) at 1uM
22 | O=C(CN1CCN(c2ccc(F)cc2)CC1)Nc1ccc2c(c1)OCCO2 | 14.1%
23 | COC(=O)c1ccc(CN2CCCC(C(=O)c3cc(F)ccc3OC)C2)cc1 (centres unmarked) | -8.3%
24 | Cc1cccc(C(=O)NCCCNC(=O)c2ccc(C)nc2)c1 | 10.6%
25 | OCC1(CCOc2ccccc2)CCN(Cc2cn[nH]c2-c2ccccc2)CC1 | -68.3%
26 | COc1ccc(CCNC(=O)c2ccc3nc(N4CCOCC4)sc3c2)cc1OC | 4.99%
27 | O=C(N/C(=C\c1cccs1)C(=O)N1CCCCCC1)c1ccccc1 | 1.61%
28 | CN(C)c1ccc(NC(=O)CN2CCN(c3ccc(F)cc3)CC2)cc1 | -3.53%
29 | COc1ccc(OCC(=O)Nc2c(C(=O)N3CCC(N4CCCCC4)CC3)oc3ccccc23)cc1 | -82.8%
30 | O=C(NCc1ccccn1)c1ccc(OC2CCN(Cc3ccc(F)cc3F)CC2)cc1 | 0.219%
31 | COc1ccc(OC)c(-n2c(CNC3CCN(Cc4ccccc4)CC3)nc3ccccc3c2=O)c1 | -69.9%
32 | Cl.N=c1n(Cc2ccccc2)c2ccccc2n1CC(O)COc1ccccc1 (centres unmarked) | -55.8%
33 | O=C(c1cccc(C(F)(F)F)c1)C1CCCN(Cc2ncc[nH]2)C1 (centres unmarked) | 11.1%
34 | O=C(OCc1ccc(F)cc1)c1cc(S(=O)(=O)N2CCCCC2)ccc1N1CCOCC1 | 4.59%
35 | Oc1ccc(-c2[nH]ncc2-c2ccc(Br)cc2)c(O)c1 | 6.73%
36 | Cc1cc2nc(-c3ccc(=O)[nH]c3)n(C)c2cc1C | 11%
37 | OCCNc1c2c(nc3ccccc13)CCCC2 | -15.9%
38 | COc1ccc(NC(=O)CN2CCN(CC(=O)Nc3ccccc3Cl)CC2)cc1 | -79.3%
39 | CNC(=S)N(CCc1c(C)[nH]c2ccc(C)cc12)Cc1ccco1 | -2.69%
40 | Cc1cc(/C([O-])=C(/C(=S)Nc2ccc(F)cc2)[n+]2ccccc2)c(C)n1-c1ccc(F)cc1 | -1.77%
41 | COC(=O)c1cc(OC)c(OC)cc1NC(=O)C(C)c1ccc([N+](=O)[O-])cc1 (centres unmarked) | 8.84%
42 | CCN(CC)CCn1c(NS(=O)(=O)c2ccc(Cl)cc2)nc2ccccc21.Cl | -69%

Row | SMILES | hERG current change (%, negative = inhibition) at 1uM
43 | CC(C)c1cc(N=NC(N)=O)cc(C(C)C)c1O | 6.77%
44 | O=C(CSc1ccc2nnc(-c3ccccn3)n2n1)NCc1ccc2c(c1)OCO2 | -65.8%
45 | O=C(c1ccc2nc3ccccc3c(=O)n2c1)N1CCN(Cc2ccc3c(c2)OCO3)CC1 | -12.2%
46 | CC12CCC(=O)N1C(C(=O)OCC(=O)Nc1cc(S(=O)(=O)N3CCCCC3)ccc1Cl)CS2 (centres unmarked) | 11.1%
47 | CCCCn1c(=O)c(C(=O)c2ccccc2)nc2ccccc21 | 5.56%
48 | COc1ccccc1CCCNC(=O)C1CCC(=O)N(CCc2ccc(Cl)cc2)C1 (centres unmarked) | -3.88%
49 | O=C(NCCc1ccccc1)c1ccc2nccnc2c1 | 20.4%
50 | CCN(C(=O)CSc1nnnn1-c1ccccc1)c1c(N)n(Cc2ccccc2)c(=O)[nH]c1=O | 15.9%
51 | COc1cccc(CN(C)CC(=O)NCc2ccccc2Cl)c1OC | 10.6%
52 | Cc1cccn2c(=O)c3cc(C#N)c(=NC(=O)c4cccs4)n(CCCOC(C)C)c3nc12 | -26.1%
53 | O=C(Nc1cc(C(=O)N2CCCC2)ccc1N1CCCC1)c1ccccc1F | -82.8%
54 | CNC(=O)c1ccccc1NC(=O)c1ccc(C)c(S(=O)(=O)N2CCCCC2)c1 | -2.21%
55 | CC[n+]1c(/C=C2\C=C(C)CC(C)(C)C2)sc2ccccc21.[I-] | -4.87%
56 | CCN(CC)CCCn1c(SCC(=O)Nc2cccc(F)c2)nnc1-c1ccoc1C | -63%
57 | CCC(O)(CCN1CCCCC1)c1ccccc1 (centres unmarked) | 3.27%
58 | COc1cccc(NC(=S)N2CCN(c3ccc([N+](=O)[O-])cc3)CC2)c1 | -9.45%
59 | O=C(CCN1CCOCC1)Nc1ccc(Br)cc1C(=O)c1ccccc1 | -0.737%
60 | CC(C)Oc1ccc(N2CC(C(=O)Nc3ccc4c(c3)OCO4)CC2=O)cc1 (centres unmarked) | 5.88%
61 | Cc1ccc(-c2nc(N3CCN(C)CC3)c3ccccc3n2)cc1.Cl | 3.62%
62 | Cc1cc(O)c(C(=O)/C=C/c2ccccc2O)c(=O)o1 | 8.29%
63 | COc1ccc(NS(=O)(=O)c2ccc(O)c(C(=O)OCC(=O)N3CC(C)OC(C)C3)c2)cc1 (centres unmarked) | 12.3%

Row | SMILES | hERG current change (%, negative = inhibition) at 1uM
64 | Cc1onc(-c2ccccc2)c1C(=O)OCc1nnc(-c2ccc([N+](=O)[O-])cc2)o1 | -51.2%
65 | O=C(Cn1cnc2cc([N+](=O)[O-])ccc2c1=O)Nc1ccccc1Cl | 6.18%
66 | CC(=O)NS(=O)(=O)c1ccc(NC(=O)C2C3C=CC(C3)C2C(=O)O)cc1 (centres unmarked) | 7.33%
67 | Nc1nc(N2CCOCC2)nc2ccccc12 | -8.34%
68 | O=C(c1ccccn1)C1CCCN(Cc2cn[nH]c2-c2cc3ccccc3o2)C1 (centres unmarked) | -23.5%
69 | C#CC[N+]1(CC#Cc2ccc(C)cc2)CCCCC1.[Br-] | 2.2%
70 | CC(C)n1cnc2c(N(C)c3ccccc3)nc(N(CCN(C)C)Cc3ccccc3)nc21 | -58.5%
71 | O=C(Cn1c2c(sc1=O)C1c3ccccc3OCC1CS2)Nc1ccc(Cl)cc1 (centres unmarked) | 9.64%
72 | O=C(CN1C(=O)c2ccccc2C1=O)Nc1ccccc1C(=O)NC1CCCCCC1 | 6.73%
73 | Cc1cc(=O)oc2cc(OCC(=O)N3CCCC3)c(Cl)cc12 | 1.63%
74 | CCOC(=O)C1(CCOc2ccccc2)CCN(Cc2cccc(OC)c2O)CC1 | -54.1%
75 | COc1ccc(-c2c[n+](CC(=O)c3ccccc3)c3n2CCCCC3)cc1.[Br-] | 13.7%
76 | COC(=O)C(C)Sc1nc2c(c(=O)[nH]c(=O)n2C)n1CCC(C)C (centres unmarked) | 4.51%
77 | Fc1ccc(-n2cc(CNCCc3ccccn3)c(-c3ccccc3Cl)n2)cc1 | -78.2%
78 | CCc1ccc2oc(-c3cc(N)ccc3O)nc2c1 | 9.06%
79 | Cc1ccccc1CSc1nnc(-c2ccccn2)n1C | 10.8%
80 | O=c1cc(CN2CCN(C/C=C/c3ccccc3)CC2)c2cc(O)ccc2o1 | -86%
81 | CCOc1ccccc1CN1CCN(Cc2cccc3c2OCO3)CC1CCO (centres unmarked) | -2.66%
82 | Cc1cc(N2CCOCC2)n2cc(-c3ccccc3)nc2n1 | -14.6%
83 | COc1ccc(Nc2nc(N3CCCC3)c3ccccc3n2)cc1.Cl | -15%
